Laboratory results as given in PubChem BioAssay (Tox21).
Results filed as inconclusive are left out. The source made the active and inactive calls. Unless noted, calls come from the whole dose curve.

Tests used:
[1] = Nuclear factor erythroid 2-related factor 2/antioxidant responsive element (Nrf2/ARE) small molecule agonists: qHTS cell viability counter screen in human keratinocytes (AID 1919968; active = well fitted curve in the direction sought with a large enough effect in the repeat runs; an effect the other way counts as inactive or inconclusive; note: nearly all actives have a fitted effect of over 55% in size)
Summary of the method: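 Stably transfected HaCaT (KeratinoSens), 1,500/well. Test agents in DMSO were applied for 23 h, 37 C/5% CO2. CellTiter-Fluor was incubated 1 h before the fluorescence read.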

[2] = Nuclear factor erythroid 2-related factor 2/antioxidant responsive element (Nrf2/ARE) small molecule agonists: luciferase reporter gene qHTS assay in human keratinocytes (AID 1919969); note: nearly all actives have a fitted effect of over 35% in size; note: potency is the fitted concentration of half-maximal effect
[3] = biological target: Gonadotropin-releasing hormone receptor (Homo sapiens) (UniProt P30968); experiment: Human gonadotropin-releasing hormone receptor (GnRHR) small molecule agonists, calcium flux assay in GnRHR-HEK293 cells (AID 1920063); note: nearly all actives have a fitted effect of over 35% in size
Summary of the method: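 Stable human GnRHR HEK293 line. 18 h plating, then calcium dye for 1 h at 37 C. Agonist-mode compound addition from DMSO stocks; fluorescence monitored 3 min.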

[4] = biological target: KiSS-1 receptor (Homo sapiens) (UniProt Q969F8); experiment: Human kisspeptin (KISS1R) small molecule agonists, calcium flux assay in KISS1R-HEK293 cells (AID 1920064; active = well fitted curve in the direction sought with a large enough effect in the repeat runs; an effect the other way counts as inactive or inconclusive)
Summary of the method: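 After overnight (18 h) culture at 37 C/5% CO2, human KISS1R-HEK293 cells received calcium dye for 1 h, then test compound; emission at 540 nm (excitation 480 nm) was tracked for 3 min.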

[5] = G protein-coupled receptor (GPCR) small molecule agonists, calcium flux assay: HEK293 wild type cell line counter screen (AID 1920065)
Summary of the method: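 Following 18 h incubation at 37 C/5% CO2, plates got calcium dye for 1 h; compounds, ATP or DMSO were then pinned in and fluorescence followed kinetically (480/540 nm).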

[6] = p53 small molecule agonists, cell-based qHTS assay with human liver microsomes (AID 1963577);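 note: p53 response element beta-lactamase reporter cells with liver microsomes plus NADPH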
Summary of the method: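 16 h, 37 C exposure of p53RE-bla cells to compounds with human liver microsomes and NADPH (0.5 mg/mL final each); detection via LiveBLAzer mixture, 2 h dark at room temperature.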

[7] = p53 small molecule agonists, cell-based qHTS assay with rat liver microsomes (AID 1963578)
Summary of the method: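 With rat liver microsomes and NADPH present (0.5 mg/mL final each), p53RE-bla cells are treated with compound for 16 h at 37 C. LiveBLAzer detection mixture is then applied for 2 h at room temperature in the dark.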

[8] = p53 small molecule agonists, cell-based qHTS assay with human liver microsomes: qHTS cell viability counter screen (AID 1963579); note: nearly all actives have a fitted effect of over 45% in size
Summary of the method: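 In this multiplexed counter screen, the reporter plates were subsequently treated with CellTiter-Glo so that cell viability, reflected by luminescence, could be recorded for p53RE-bla cells dosed 16 h with compounds under microsomal activation (HLM and NADPH).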

[9] = p53 small molecule agonists, cell-based qHTS assay with rat liver microsomes: qHTS cell viability counter screen (AID 1963580); note: nearly all actives have a fitted effect of over 45% in size
Summary of the method: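 Cytotoxicity counter screen: intracellular ATP measured by CellTiter-Glo luminescence in the same wells as the beta-lactamase reporter read, on HCT-116 p53RE-bla cells exposed 16 h at 37 C to compounds with rat liver microsomes and NADPH, each 0.5 mg/mL final.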

[10] = p53 small molecule agonists, cell-based qHTS assay: qHTS cell viability counter screen (AID 1963581); note: nearly all actives have a fitted effect of over 45% in size
Summary of the method: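 qHTS counter screen: 16 h compound exposure at 37 C of p53RE-bla HCT-116 cells (4,000 per well, seeded 5 h prior), cell viability by ATP luminescence.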

[11] = p53 small molecule agonists, cell-based qHTS assay (AID 1963582; active = well fitted activation curve with a large enough effect in the signal ratio in the repeat runs, not every such curve was filed as active; the % refers to the signal ratio)
Summary of the method: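 Measured: fluorescence from cleaved LiveBLAzer substrate. System: p53RE-bla cells, 16 h compound treatment at 37 C, 2 h substrate step at room temperature.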

[12] = biological target: 5-hydroxytryptamine receptor 2A (Homo sapiens) (UniProt P28223); experiment: 5-hydroxytryptamine receptor 2A (HTR2A) small molecule agonists, cell-based qHTS assay (AID 1963587); note: nearly all actives have a fitted effect of over 30% in size
Summary of the method: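 CHO cells stably expressing human HTR2A, plated 18 h, loaded with calcium dye 1 h at 37 C. Agonist mode: compounds added and intracellular calcium fluorescence recorded kinetically for 2 min at 1 sec intervals.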

[13] = biological target: Muscarinic acetylcholine receptor M1 (Homo sapiens) (UniProt P11229); experiment: Cholinergic receptor muscarinic 1 (CHRM1) small molecule antagonists, cell-based qHTS assay (AID 1963588); note: nearly all actives have a fitted effect of over 40% in size; note: potency is the fitted concentration of half-maximal effect
Summary of the method: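 Compounds were tested at 15 concentrations in three independent runs. Dye-loaded CHRM1-CHO cells were exposed 5 min at room temperature before stimulation by acetylcholine added at 50nM. Intracellular calcium was read kinetically on FDSS for 3 min.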

[14] = biological target: Muscarinic acetylcholine receptor M1 (Homo sapiens) (UniProt P11229); experiment: Cholinergic receptor muscarinic 1 (CHRM1) small molecule agonists, cell-based qHTS assay (AID 1963589); note: nearly all actives have a fitted effect of over 35% in size
Summary of the method: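 Kinetic fluorescence (1 s intervals) of calcium-sensitive dye in human M1 CHO cells after compound addition; cells pre-incubated 18 h at 37 C/5% CO2 and dye-loaded 1 h.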

[15] = cAMP Responsive Elements (CRE) small molecule agonists, cell-based qHTS assay (AID 1963590)
Summary of the method: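 Test agents in DMSO were incubated 3 h at 37 C/5% CO2 with CRE-bla HEK 293T cells seeded 18 h earlier; LiveBLAzer B/G FRET substrate was added and read after 2 h at room temperature.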

[16] = cAMP Responsive Elements (CRE) small molecule antagonists, cell-based qHTS assay (AID 1963591; active = well fitted inhibition curve with a large enough effect in the signal ratio in the repeat runs, not every such curve was filed as active; the % refers to the signal ratio)
Summary of the method: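 Reporter line CRE-bla HEK 293T in dialyzed-FBS DMEM; cells preincubated 18 h, treated 3 h with compound plus NKH477 (0.25 uM final); LiveBLAzer FRET, 2 h RT.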

[17] = biological target: Beta-2 adrenergic receptor (Homo sapiens) (UniProt P07550); experiment: Adrenergic beta2 receptor (ADRB2) small molecule antagonists, cell-based qHTS assay (AID 1963592); note: series mostly up to about 92 µM; nearly all actives have a fitted effect of over 50% in size
Summary of the method: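 Assay format: CHO-ADRB2 cells, 18-20hr seeding at 37C/5% CO2, then compound plus 1nM isoproterenol agonist mix for 0.5hr RT. Homogeneous time-resolved fluorescence cAMP detection after 1hr, expressed as 665/615 nm ratio.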

[18] = biological target: Beta-2 adrenergic receptor (Homo sapiens) (UniProt P07550); experiment: Adrenergic beta2 receptor (ADRB2) small molecule agonists, cell-based qHTS assay (AID 1963593);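 note: CHO cells stably overexpressing human ADRB2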
Summary of the method: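 CHO cells stably over-expressing ADRB2 were plated overnight at 37C, then dosed with compounds plus a stimulation mix containing 100uM IBMX and 25uM Ro-20-1724 for 0.5hr at room temperature. cAMP was measured by HTRF competition, 1hr.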

[19] = biological target: D(2) dopamine receptor (Homo sapiens) (UniProt P14416); experiment: Dopamine D2 receptor (DRD2) small molecule agonists, cell-based qHTS assay (AID 1963594); note: nearly all actives have a fitted effect of over 35% in size
Summary of the method: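 HEK293 cells stably expressing human DRD2, pre-treated with PDE inhibitor Ro20-1724 (0.1 mM final) and compound 10 min at room temperature, then stimulated with NKH477 (200nM […]) for 30 min. cAMP read by HTRF (665/620 nm).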

[20] = biological target: D(2) dopamine receptor (Homo sapiens) (UniProt P14416); experiment: Dopamine D2 receptor (DRD2) small molecule antagonists, cell-based qHTS assay (AID 1963595; active = well fitted inhibition curve with a large enough effect in the signal ratio in the repeat runs, with a control signal flat; the % refers to the signal ratio; note: potency is the fitted concentration of half-maximal effect)
Summary of the method: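 Readout: HTRF cAMP, cAMP-d2 competing with cellular cAMP for anti-cAMP cryptate, read after 1 h. Cells: DRD2-HEK293. Conditions: 0.1 mM Ro20-1724, 12 nM quinpirole, 200 nM NKH477, 30 min RT.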
% is set by controls: 0 for no effect and ±100 for the full control effect.

Gonadotropin-releasing hormone receptor (Homo sapiens), sequence (P30968 whole entry, looked up): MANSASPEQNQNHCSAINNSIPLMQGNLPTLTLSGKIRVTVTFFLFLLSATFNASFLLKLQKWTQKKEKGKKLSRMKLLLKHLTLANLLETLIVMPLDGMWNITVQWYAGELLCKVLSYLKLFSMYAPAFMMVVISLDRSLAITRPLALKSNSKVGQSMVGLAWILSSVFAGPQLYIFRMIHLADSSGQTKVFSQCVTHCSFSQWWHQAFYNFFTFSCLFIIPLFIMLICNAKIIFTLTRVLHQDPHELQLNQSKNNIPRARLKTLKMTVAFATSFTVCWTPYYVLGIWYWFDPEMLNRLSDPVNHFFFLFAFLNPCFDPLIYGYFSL
Beta-2 adrenergic receptor (Homo sapiens), sequence (P07550 whole entry, looked up): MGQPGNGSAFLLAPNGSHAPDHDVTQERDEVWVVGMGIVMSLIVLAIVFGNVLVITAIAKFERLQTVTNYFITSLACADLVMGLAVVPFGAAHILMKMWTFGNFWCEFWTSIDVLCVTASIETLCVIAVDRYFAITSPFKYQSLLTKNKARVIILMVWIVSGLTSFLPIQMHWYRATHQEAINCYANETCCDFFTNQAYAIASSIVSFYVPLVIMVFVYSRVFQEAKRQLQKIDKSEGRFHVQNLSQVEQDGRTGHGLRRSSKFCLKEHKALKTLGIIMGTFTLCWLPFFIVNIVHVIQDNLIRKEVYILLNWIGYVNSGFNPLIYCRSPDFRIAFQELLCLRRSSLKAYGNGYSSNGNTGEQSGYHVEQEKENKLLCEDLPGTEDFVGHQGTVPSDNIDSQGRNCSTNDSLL
5-hydroxytryptamine receptor 2A (Homo sapiens), sequence (P28223 whole entry, looked up): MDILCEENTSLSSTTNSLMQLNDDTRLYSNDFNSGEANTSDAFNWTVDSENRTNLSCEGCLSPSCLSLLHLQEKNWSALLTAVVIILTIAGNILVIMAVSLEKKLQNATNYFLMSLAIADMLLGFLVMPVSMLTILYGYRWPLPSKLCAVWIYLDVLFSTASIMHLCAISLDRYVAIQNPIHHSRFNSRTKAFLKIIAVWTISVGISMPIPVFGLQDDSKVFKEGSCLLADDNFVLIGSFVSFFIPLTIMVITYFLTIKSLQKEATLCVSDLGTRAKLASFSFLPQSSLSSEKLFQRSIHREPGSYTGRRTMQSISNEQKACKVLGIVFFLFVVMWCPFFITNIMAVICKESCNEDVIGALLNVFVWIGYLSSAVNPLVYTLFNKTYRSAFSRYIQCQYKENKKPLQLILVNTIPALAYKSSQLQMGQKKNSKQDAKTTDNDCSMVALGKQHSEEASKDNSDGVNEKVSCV
D(2) dopamine receptor (Homo sapiens), sequence (P14416 whole entry, looked up): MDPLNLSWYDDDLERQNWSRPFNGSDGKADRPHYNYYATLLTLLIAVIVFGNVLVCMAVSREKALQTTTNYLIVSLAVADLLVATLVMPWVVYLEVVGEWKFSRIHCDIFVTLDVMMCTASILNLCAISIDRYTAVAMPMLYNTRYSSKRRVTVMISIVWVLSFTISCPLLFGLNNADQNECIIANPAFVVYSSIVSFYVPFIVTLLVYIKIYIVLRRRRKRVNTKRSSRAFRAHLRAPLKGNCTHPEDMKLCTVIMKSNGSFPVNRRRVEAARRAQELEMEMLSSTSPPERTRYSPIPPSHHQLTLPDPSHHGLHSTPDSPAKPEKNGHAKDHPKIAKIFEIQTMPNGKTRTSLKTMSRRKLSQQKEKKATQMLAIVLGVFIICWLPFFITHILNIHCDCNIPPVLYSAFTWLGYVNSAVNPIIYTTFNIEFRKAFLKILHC
KiSS-1 receptor (Homo sapiens), sequence (Q969F8 whole entry, looked up): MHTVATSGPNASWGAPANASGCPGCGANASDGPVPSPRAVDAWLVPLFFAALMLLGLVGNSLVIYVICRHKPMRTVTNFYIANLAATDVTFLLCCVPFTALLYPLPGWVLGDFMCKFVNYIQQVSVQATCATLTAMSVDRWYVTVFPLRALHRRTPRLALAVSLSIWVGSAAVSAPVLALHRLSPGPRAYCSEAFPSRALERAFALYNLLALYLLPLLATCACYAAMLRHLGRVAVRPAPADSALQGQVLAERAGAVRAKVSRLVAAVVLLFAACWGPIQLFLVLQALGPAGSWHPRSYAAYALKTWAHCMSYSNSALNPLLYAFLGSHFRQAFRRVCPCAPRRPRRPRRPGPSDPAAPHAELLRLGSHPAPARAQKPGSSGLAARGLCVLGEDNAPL
Muscarinic acetylcholine receptor M1 (Homo sapiens), sequence (P11229 whole entry, looked up): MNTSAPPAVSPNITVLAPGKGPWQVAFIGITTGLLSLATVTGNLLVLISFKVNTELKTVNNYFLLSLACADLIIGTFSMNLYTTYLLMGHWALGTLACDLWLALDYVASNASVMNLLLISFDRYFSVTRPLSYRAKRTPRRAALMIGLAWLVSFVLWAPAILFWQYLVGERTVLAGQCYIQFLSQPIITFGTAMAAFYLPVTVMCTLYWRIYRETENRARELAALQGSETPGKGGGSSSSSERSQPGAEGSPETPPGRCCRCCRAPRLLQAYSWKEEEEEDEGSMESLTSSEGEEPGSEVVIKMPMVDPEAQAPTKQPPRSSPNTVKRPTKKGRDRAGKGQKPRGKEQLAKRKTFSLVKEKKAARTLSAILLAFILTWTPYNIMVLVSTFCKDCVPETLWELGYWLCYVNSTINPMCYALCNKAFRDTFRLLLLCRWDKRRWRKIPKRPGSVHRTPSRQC

CC(C)(C)c1cccc(O)c1
inactive: Potency [1] | Potency [3] | outcome [4] | outcome [5] | Potency [6] | Potency [7] | Potency [8] | Potency [9] | Potency [10] | Potency [11] | Potency [12] | Potency [13] | Potency [14] | Potency [15] | Potency [16] | Potency [17] | Potency [18] | Potency [19] | Potency [20]
active: Potency [2] 61100 nM

CC1(c2ccccc2)OC(C(=O)O)=CC1=O (stereo unspecified)
inactive: Potency [1] | Potency [2] | Potency [3] | outcome [4] | outcome [5] | Potency [6] | Potency [7] | Potency [8] | Potency [9] | Potency [10] | Potency [11] | Potency [12] | Potency [13] | Potency [14] | Potency [15] | Potency [16] | Potency [17] | Potency [18] | Potency [20]

O=S(O)O
inactive: activity change, negative = cytotoxicity [1] -0.591% [at 19 µM] | activity, positive = activation [2] -3.64% [at 19 µM] | activity change [3] -0.296% [at 11.8 µM, stronger effect = higher value] | activation [4] -3.75% [at 15.8 µM] | activation [5] -0.558% [at 11.8 µM] | activation [6] 4.55% [at 13.5 µM] | activation [7] -0.532% [at 13.6 µM] | activity change, negative = cytotoxicity [8] -0.784% [at 13.5 µM] | activity change, negative = cytotoxicity [9] 11.9% [at 13.5 µM] | activity change, negative = cytotoxicity [10] 16.3% [at 13.5 µM] | activation [11] 0.538% [at 13.5 µM] | activation [12] 4.7% [at 15.9 µM] | activity, negative = inhibition [13] 27.3% [at 12.6 µM] | activation [14] 0.709% [at 15.8 µM] | activation [15] 1.33% [at 19 µM] | activity change, negative = inhibition [16] 0.0539% [at 18.9 µM] | Potency [18] | activation [19] 2.66% [at 19 µM] | activity change, negative = inhibition [20] -0.433% [at 18.9 µM]

CCN1CCN(c2cc(-c3ccc(F)cc3)c3c(n2)CCCCCC3)CC1
inactive: activity change, negative = cytotoxicity [1] -1.5% [at 19 µM] | activity, positive = activation [2] -2.3% [at 19 µM] | activity change [3] 17.8% [at 11.8 µM, stronger effect = higher value] | activation [4] 8.32% [at 15.8 µM] | activation [5] -0.133% [at 11.8 µM] | activation [6] -0.562% [at 13.5 µM] | activation [7] -1.02% [at 13.6 µM] | activity change, negative = cytotoxicity [8] 11.2% [at 13.5 µM] | activity change, negative = cytotoxicity [9] 0.85% [at 13.5 µM] | activity change, negative = cytotoxicity [10] 1.98% [at 13.5 µM] | activation [11] -0.331% [at 13.5 µM] | activation [12] -5.11% [at 15.9 µM] | activation [14] 2.2% [at 15.8 µM] | activation [15] 0.689% [at 19 µM] | activity change, negative = inhibition [16] 1.59% [at 18.9 µM] | activity change, negative = inhibition [17] -12.5% [at 19 µM]
active: Potency [13] 31.7 nM | Potency [20] 32.6 nM

O=C1c2ccccc2C(=O)N1CO
inactive: Potency [1] | Potency [2] | Potency [3] | outcome [4] | outcome [5] | Potency [6] | Potency [7] | Potency [8] | Potency [9] | Potency [10] | Potency [11] | Potency [12] | Potency [13] | Potency [14] | Potency [15] | Potency [16] | Potency [17] | Potency [18] | Potency [19] | Potency [20]
